# Source: PubChem BioAssay (Center for Chemical Genomics, University of Michigan)
# TAR Tat displ – HIV-1 TAR-Tat binding disruption. HIV-1 TAR RNA, Tat peptide displacement FRET; stronger effect = higher value. z-score (test concentration not listed). 100,000 compounds, 0.6% hits; active = z-score of 3 or more in at least 2 runs
# CDC25B-CDK2 inh – human CDC25B-CDK2/CyclinA binding inhibition; z-score (test concentration not listed); 94,000 compounds, 0.72% hits; HTRF CDC25B-CDK2/CyclinA binding, anti-His/anti-Flag; stronger effect = higher value; P30305+P24941; in the data active = z-score above about 3.2
# * hit, by the source's call; x = not tested or not shown; + = active, no number; ! = not active in a repeat. Only some compounds are listed: those with a hit (about 0.9% of all), similar ones and a draw of the others.
SMILES,TAR Tat displ,CDC25B-CDK2 inh
Cc1ccc2cc(-c3noc(C)n3)c(=O)[nH]c2c1,0.04,-1.1
O=C(O[C@@H]1Cc2c(O)cc(O)cc2O[C@@H]1c1cc(O)c(=O)c2c(O)c(O)cc([C@H]3Oc4cc(O)cc(O)c4C[C@H]3OC(=O)c3cc(O)c(O)c(O)c3)c2c1)c1cc(O)c(O)c(O)c1,26*,x
Nc1cccc(N2CCn3c(nc4ccccc43)C2)c1,-3.4,7.4*
CSc1ccc(C2C(C#N)=C(N)OC3=C2CCc2ccccc23)cc1 (centres undefined),x,7.5*
Cc1nc(-c2cccs2)c(CC(=O)N2CCCC2)s1,-0.62,-1.3
c1ccc2c(c1)c1ccccc1c1nc(N3CCCCC3)nnc21,x,-0.87
O=C1C(NC2CCCCC2)=C(N2CCCCC2)C(=O)c2ccccc21,x,5*
COCCCNC(=O)CCC(=O)N1CCCn2nc(C)cc21,2.3,x
COc1cc(C(=O)NC(NC(=S)Nc2cccc3ccccc23)C(Cl)(Cl)Cl)cc(OC)c1OC (centres undefined),x,5.1*
Cc1c(C)n(C2CCCCC2)c2ncn3nc(-c4ccccc4)nc3c12,-0.31,-1.5
CCOC(=O)C1CCCN(c2cc(NCCCC(=O)O)c3c4c(onc24)-c2ccccc2C3=O)C1 (centres undefined),21*,11*
CC(C)C[C@@H](C=O)NC(=O)[C@H](CC(C)C)NC(=O)[C@H](CC(C)C)NC(=O)OCc1ccccc1,3.9*!,x
Cn1cc(NC(=O)Nc2ccccc2Cl)c2ccccc2c1=O,-1.6,x
O=C1c2cc(S(=O)(=O)Nc3ccccc3)ccc2-c2ccc(S(=O)(=O)Nc3ccccc3)cc21,-0.3,-1.1
N#Cc1c(NC(=O)c2cc3ncc(Br)cn3n2)sc2c1CCCC2,7.3*,0.64
CSc1ccc(C2CC(=O)N3CN(C)CSC3=C2C#N)cc1 (centres undefined),0.89,0.34
O=C(CCc1nc2sc3c(c2c(=O)[nH]1)CCCCC3)N1CCN(c2cccc(Cl)c2)CC1,28*,x
O=C(O)C1Cc2c([nH]c3ccccc23)CN1 (centres undefined),x,16*
CCc1ccc(C2CC(=O)N3CN(c4ccccc4)CSC3=C2C#N)cc1 (centres undefined),-1.2,4.5*
Cc1cc2c(cc3c(SCC(=O)Nc4ccccc4F)nncn32)o1,0.66,x
CN(CC(=O)O)S(=O)(=O)c1ccc2c(c1)N(CC(=O)O)C(=O)C1CCCCN21 (centres undefined),0.49,x
Cc1cc(C)c2c(=O)[nH]c(SCC(=O)c3ccc(O)c(O)c3)nc2n1,30*,-0.31
CN1CCN(C(=O)CCc2nnc3ccc(NCc4ccco4)nn23)CC1,0.39,x
COc1ccc(Cn2cc3c(-c4ccccc4)nnc-3c3cc4c(cc32)OCCO4)cc1,-4.9,7.4*
Fc1ccc2[nH]c3c(c2c1)CN(Cc1ccccc1)CC3,x,-0.7
SMILES,TAR Tat displ,CDC25B-CDK2 inh
COc1ccc(-c2n[nH]c3c2C(c2cccnc2)N(c2ccc(Br)cc2)C3=O)cc1 (centres undefined),x,-2
Cc1ccc(NS(=O)(=O)c2cc(-c3csc(C)n3)ccc2C)cc1,1.3,x
CCOC(=O)c1cc(-c2ccccc2)sc1NC(=O)CSc1nc2ccccc2s1,x,-0.35
N.N.O=C(O)C1(C(=O)O)CCC1.[Pt+2],x,+
N#Cc1c(SCC(=O)Nc2cccc(F)c2)nc2c(c1-c1ccco1)CCCC2,x,-1.7
Cn1c2ccccc2c2cnn(CC(=O)NC3CC3)c(=O)c21,0.2,2
CSc1ccc(NC(=O)NCCN2CCc3ccccc3C2)cc1,1.5,13*
Cc1sc(-n2cccc2)c(C(C)NC(=O)Nc2ccc(Cl)cc2)c1C (centres undefined),1.6,-0.2
S=c1[nH]c(-c2ccc3c(c2)OCO3)cn1-c1ccc(Br)cc1,x,-2.2
Cc1sc2ncn(CC(=O)N(C)C3CCCCC3)c(=O)c2c1S(=O)(=O)N1CCN(C)CC1,-0.17,15*
Cc1cccc(N2CSC3=C(C#N)C(c4ccccc4Cl)CC(=O)N3C2)c1 (centres undefined),0.81,0.48
CC(C)CCn1c(CN2CC(C)CC(C)C2)nc2c1c(=O)n(C)c(=O)n2C (centres undefined),x,-1.3
O=C(CSc1n[nH]c(-c2ccco2)n1)c1c[nH]c2ccccc12,2.5,-1.5
CN(CC(=O)NCC1COc2ccccc2O1)S(=O)(=O)c1ccc2c(c1)c(=O)n(C)c(=O)n2C (centres undefined),x,-0.11
COc1cc(CNc2cc(-n3nc(C)cc3C)ncn2)cc(OC)c1,-1.1,x
Cc1ccsc1CCNC(=O)Cn1cnc(S(=O)(=O)N2CCCCC2)c1,0.29,x
CCOC(=O)N1CCN(S(=O)(=O)c2ccc3c(c2)NC(=O)CS3)CC1,2,x
COc1ccccc1NC(=O)NNC(=S)NCC(OC)OC,x,-3.3
O=C(CCc1nc(-c2ccco2)no1)Nc1ccncc1,1.2,6.6
CC(C)Cn1cc(NC(=O)NCCCN2CCCC2)c2ccccc2c1=O,1,x
